In the supplement of paper PMC11732987, “Enantioselective OTUD7B fragment discovery through chemoproteomics screening and high-throughput optimisation” (Communications Chemistry, 2025):

What was measured:
Assay in all cases: log2 ratio of Biotin-Ahx-Ub-VS probe labelling (fragment/DMSO); higher = less target engagement (more negative = stronger competition), active = hit call of the paper (q ≤ 0.05, log2 ratio ≤ -1)
Conditions in all cases: compound concentration: 200 uM; treatment time: 3 h
[1] = target: T1, USP42 (UniProt Q9H9J4)
T1 sequence (whole entry): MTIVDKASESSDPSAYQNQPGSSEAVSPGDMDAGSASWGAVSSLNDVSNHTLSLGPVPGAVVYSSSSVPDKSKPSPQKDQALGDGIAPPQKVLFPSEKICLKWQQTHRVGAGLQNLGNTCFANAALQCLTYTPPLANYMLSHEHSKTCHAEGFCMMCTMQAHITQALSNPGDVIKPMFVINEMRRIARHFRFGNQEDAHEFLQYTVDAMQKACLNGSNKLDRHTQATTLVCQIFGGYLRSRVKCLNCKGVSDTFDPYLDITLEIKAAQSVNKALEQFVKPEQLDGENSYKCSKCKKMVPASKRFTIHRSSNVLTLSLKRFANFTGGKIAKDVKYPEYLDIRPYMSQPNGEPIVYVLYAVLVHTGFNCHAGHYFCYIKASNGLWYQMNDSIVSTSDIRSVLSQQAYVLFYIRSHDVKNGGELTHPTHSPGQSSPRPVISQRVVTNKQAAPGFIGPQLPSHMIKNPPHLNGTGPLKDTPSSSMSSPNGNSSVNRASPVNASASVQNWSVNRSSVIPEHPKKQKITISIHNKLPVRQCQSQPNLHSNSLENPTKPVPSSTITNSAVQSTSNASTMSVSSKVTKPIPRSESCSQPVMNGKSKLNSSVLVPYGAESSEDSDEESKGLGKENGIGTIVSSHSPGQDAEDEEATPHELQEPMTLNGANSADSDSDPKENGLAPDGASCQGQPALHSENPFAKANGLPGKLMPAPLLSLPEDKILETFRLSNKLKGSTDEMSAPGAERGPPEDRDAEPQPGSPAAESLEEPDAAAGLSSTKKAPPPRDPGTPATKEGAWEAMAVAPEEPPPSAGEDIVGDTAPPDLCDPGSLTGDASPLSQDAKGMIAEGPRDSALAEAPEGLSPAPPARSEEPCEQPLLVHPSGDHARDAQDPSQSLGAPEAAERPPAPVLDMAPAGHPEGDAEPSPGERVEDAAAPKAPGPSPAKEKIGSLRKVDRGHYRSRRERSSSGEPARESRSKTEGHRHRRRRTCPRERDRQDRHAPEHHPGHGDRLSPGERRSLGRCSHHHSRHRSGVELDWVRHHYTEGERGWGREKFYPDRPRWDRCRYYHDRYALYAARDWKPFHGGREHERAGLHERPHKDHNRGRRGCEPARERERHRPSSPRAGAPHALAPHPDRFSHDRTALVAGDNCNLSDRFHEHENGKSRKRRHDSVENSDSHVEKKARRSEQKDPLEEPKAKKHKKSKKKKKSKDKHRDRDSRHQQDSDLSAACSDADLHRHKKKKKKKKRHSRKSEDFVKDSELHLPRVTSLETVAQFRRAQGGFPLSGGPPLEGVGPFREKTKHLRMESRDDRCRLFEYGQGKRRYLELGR
Procedure, shortened: (§1)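 HEK293T lysate (495 µg per sample, in Tris/CHAPS/IGEPAL buffer with protease inhibitors) was treated in triplicate with fragment at 200 µM or with DMSO for 3 h. It was then treated with Biotin-Ahx-Ub-VS (0.5 µM final) for 1 h. Labelled DUBs were NeutrAvidin-enriched, digested with LysC and trypsin, and run by diaPASEF LC-MS/MS. Spectronaut label-free quantities were global-median-normalised. Values are average log2 ratios fragment/DMSO by unpaired t-test, using proteins with ≥2 unique peptides.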

[2] = target: USP46 (UniProt P62068)
Procedure, shortened: as §1

[3] = target: T2, USP47 (UniProt Q96K76)
T2 sequence (whole entry): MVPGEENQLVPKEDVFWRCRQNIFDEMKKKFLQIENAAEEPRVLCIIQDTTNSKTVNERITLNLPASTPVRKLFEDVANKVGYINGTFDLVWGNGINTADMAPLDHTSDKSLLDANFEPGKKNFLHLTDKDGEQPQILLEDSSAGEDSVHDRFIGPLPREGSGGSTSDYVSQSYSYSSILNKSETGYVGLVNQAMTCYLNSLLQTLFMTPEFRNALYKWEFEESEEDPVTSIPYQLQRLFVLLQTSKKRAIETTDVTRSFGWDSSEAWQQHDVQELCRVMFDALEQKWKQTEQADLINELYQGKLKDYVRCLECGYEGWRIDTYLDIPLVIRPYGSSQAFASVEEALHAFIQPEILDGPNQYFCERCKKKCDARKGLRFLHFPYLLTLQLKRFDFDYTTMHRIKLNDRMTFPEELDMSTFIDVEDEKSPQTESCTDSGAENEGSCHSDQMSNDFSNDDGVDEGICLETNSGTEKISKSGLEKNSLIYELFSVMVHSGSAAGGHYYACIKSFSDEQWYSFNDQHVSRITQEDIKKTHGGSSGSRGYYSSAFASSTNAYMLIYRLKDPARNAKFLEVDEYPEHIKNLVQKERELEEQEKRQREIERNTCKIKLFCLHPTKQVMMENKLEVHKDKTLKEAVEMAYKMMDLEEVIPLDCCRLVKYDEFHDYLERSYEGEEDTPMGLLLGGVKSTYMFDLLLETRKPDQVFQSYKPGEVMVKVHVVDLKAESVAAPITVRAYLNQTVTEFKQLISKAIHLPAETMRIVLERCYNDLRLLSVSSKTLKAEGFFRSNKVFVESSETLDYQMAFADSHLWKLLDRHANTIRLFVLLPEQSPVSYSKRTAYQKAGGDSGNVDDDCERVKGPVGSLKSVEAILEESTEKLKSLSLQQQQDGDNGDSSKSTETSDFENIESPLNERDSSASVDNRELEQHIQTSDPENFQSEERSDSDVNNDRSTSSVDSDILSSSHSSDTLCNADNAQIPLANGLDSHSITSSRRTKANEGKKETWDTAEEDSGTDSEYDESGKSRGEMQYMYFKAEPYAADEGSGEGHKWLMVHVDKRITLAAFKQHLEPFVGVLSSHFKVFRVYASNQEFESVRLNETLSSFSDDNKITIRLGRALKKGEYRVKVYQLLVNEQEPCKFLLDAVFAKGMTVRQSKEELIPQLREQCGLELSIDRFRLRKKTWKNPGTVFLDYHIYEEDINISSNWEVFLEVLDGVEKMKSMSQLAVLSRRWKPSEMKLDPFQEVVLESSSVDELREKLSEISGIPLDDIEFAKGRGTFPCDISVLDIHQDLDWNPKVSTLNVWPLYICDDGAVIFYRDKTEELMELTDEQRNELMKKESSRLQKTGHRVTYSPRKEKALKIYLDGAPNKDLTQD
Procedure, shortened: as §1

[4] = target: T3, USP48 (UniProt Q86UV5)
T3 sequence (whole entry): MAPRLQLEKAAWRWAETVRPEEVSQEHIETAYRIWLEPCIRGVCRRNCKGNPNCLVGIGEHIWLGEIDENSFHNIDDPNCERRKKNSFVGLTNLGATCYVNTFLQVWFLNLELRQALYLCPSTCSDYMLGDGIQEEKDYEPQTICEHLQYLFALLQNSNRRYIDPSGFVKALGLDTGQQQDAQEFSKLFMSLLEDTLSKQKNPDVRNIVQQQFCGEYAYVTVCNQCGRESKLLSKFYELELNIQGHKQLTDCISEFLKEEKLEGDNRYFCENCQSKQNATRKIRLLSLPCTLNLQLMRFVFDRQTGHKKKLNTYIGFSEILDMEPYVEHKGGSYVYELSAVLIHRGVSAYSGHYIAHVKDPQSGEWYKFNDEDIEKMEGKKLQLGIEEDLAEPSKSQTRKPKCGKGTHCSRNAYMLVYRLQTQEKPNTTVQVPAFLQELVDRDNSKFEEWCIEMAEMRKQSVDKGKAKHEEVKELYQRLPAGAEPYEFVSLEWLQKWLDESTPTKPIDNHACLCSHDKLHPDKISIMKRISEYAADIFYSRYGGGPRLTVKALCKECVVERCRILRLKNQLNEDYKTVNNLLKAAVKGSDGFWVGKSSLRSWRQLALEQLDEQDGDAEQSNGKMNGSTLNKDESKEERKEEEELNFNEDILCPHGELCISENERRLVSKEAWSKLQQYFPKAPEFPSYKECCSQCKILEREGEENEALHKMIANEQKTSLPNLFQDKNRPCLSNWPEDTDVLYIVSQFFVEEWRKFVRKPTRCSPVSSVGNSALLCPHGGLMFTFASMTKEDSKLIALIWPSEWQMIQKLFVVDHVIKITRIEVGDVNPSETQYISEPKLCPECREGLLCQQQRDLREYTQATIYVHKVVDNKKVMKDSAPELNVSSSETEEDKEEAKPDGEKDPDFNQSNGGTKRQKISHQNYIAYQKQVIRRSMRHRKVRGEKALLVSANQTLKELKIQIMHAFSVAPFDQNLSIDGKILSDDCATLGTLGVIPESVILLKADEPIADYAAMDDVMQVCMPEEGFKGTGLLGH
Procedure, shortened: as §1

[5] = target: T4, USP5 (UniProt P45974)
T4 sequence (whole entry): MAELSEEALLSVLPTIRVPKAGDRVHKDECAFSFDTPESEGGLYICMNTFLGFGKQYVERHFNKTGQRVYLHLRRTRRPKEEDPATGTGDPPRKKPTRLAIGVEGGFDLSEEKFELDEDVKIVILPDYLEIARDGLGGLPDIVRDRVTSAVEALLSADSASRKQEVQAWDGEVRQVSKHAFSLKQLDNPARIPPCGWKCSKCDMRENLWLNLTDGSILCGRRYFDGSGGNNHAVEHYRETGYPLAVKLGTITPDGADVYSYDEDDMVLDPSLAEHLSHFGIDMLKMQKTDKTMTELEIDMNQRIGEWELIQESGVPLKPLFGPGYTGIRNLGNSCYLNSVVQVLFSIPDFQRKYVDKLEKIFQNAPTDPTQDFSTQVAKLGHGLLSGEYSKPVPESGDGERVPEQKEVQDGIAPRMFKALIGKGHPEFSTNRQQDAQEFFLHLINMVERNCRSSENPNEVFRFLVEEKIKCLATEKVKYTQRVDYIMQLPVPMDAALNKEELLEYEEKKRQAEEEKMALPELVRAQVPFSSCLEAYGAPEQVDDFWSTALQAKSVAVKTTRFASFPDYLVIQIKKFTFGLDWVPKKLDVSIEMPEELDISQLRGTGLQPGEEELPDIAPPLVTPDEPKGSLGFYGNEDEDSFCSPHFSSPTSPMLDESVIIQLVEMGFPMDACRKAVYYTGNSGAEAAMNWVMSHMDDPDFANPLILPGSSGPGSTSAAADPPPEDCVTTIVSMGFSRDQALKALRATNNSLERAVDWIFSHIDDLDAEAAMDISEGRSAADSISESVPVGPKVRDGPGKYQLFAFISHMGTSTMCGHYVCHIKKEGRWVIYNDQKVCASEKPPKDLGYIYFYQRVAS
Procedure, shortened: as §1

[6] = target: USP54 (UniProt Q70EL1)
Procedure, shortened: as §1

[7] = target: USP7 (UniProt Q93009)
Procedure, shortened: as §1

[8] = target: T5, USP8 (UniProt P40818)
T5 sequence (whole entry): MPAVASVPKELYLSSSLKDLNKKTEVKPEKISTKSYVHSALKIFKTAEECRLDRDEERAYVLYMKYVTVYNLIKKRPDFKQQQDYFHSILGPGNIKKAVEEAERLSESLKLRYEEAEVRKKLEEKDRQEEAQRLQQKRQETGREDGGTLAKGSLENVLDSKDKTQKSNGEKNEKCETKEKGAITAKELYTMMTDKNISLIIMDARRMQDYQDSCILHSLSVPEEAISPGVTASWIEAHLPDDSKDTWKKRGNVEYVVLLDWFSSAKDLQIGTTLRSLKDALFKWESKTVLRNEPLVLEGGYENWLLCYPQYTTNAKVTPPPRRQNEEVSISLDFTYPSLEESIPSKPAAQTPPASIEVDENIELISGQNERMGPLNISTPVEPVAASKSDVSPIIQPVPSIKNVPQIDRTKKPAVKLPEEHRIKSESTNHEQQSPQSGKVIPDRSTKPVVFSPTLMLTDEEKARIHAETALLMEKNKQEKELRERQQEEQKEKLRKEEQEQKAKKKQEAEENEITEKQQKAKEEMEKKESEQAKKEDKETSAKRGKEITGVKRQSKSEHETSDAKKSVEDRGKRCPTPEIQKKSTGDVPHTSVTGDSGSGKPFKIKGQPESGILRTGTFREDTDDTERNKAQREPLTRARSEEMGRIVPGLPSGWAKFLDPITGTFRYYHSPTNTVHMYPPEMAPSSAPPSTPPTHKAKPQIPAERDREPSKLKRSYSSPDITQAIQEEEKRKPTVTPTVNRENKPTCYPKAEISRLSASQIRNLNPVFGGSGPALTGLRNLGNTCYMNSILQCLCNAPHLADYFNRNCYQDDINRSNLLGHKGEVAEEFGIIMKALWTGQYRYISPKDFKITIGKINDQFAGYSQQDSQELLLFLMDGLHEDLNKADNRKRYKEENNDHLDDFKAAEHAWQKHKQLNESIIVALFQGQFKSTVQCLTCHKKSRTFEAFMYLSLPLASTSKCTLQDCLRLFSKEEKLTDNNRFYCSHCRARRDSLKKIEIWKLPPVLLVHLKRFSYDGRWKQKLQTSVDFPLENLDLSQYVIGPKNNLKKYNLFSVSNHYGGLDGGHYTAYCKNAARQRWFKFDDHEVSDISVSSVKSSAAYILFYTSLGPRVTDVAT
Procedure, shortened: as §1

Measured: log2 ratio of Biotin-Ahx-Ub-VS probe labelling

USP46, sequence (P62068 whole entry): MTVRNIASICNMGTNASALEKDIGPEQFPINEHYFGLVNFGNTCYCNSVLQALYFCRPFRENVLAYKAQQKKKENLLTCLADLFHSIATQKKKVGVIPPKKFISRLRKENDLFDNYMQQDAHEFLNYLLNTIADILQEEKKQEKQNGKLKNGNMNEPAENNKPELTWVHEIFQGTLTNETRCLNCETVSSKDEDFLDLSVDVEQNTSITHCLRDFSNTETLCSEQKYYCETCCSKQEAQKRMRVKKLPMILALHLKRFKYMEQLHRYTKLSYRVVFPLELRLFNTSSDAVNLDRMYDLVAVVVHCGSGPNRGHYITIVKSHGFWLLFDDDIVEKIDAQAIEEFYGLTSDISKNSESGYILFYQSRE
USP54, sequence (Q70EL1 whole entry): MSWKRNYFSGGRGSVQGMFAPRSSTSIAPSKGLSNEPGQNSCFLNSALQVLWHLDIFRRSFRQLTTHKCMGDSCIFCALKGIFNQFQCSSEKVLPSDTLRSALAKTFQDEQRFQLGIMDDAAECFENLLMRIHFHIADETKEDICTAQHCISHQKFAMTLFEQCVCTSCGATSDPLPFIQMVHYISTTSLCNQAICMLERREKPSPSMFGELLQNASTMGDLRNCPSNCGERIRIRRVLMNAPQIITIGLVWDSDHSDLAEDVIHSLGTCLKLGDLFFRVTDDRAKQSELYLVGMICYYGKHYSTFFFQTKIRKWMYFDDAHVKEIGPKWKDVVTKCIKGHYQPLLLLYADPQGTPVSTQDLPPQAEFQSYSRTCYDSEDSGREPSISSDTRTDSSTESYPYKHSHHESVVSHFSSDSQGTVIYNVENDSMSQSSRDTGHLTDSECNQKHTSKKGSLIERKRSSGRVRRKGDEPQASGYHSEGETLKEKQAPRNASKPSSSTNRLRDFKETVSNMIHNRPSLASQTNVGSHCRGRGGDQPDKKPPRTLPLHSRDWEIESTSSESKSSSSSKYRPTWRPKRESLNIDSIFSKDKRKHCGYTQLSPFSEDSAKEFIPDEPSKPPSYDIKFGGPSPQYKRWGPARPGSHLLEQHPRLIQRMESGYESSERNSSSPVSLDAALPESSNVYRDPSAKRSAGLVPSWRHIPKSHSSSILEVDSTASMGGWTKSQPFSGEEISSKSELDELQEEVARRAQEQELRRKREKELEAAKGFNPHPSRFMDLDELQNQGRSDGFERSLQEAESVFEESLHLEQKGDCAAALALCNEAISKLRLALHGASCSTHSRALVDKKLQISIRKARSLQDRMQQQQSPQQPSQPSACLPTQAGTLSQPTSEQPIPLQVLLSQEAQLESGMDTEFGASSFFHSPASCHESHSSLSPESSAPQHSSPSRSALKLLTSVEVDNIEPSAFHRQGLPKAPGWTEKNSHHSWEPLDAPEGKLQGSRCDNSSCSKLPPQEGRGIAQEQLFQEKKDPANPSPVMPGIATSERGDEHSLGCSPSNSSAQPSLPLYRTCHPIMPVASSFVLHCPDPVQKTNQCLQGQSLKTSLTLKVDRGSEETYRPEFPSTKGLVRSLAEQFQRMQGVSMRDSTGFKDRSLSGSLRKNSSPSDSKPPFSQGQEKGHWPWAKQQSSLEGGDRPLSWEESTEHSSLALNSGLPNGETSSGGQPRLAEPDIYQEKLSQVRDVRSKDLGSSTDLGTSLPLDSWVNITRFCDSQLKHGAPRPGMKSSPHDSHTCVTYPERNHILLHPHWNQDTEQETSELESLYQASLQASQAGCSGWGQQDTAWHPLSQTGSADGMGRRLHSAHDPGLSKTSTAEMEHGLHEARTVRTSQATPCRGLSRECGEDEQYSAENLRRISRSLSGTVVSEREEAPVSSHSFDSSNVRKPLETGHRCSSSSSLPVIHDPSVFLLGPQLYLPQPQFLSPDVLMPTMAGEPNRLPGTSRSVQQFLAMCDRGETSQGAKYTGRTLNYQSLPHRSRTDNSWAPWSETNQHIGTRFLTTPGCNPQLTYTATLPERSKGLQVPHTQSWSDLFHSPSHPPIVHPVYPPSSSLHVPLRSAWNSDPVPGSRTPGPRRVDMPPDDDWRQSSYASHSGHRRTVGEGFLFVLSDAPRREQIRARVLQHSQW
USP7, sequence (Q93009 whole entry, looked up): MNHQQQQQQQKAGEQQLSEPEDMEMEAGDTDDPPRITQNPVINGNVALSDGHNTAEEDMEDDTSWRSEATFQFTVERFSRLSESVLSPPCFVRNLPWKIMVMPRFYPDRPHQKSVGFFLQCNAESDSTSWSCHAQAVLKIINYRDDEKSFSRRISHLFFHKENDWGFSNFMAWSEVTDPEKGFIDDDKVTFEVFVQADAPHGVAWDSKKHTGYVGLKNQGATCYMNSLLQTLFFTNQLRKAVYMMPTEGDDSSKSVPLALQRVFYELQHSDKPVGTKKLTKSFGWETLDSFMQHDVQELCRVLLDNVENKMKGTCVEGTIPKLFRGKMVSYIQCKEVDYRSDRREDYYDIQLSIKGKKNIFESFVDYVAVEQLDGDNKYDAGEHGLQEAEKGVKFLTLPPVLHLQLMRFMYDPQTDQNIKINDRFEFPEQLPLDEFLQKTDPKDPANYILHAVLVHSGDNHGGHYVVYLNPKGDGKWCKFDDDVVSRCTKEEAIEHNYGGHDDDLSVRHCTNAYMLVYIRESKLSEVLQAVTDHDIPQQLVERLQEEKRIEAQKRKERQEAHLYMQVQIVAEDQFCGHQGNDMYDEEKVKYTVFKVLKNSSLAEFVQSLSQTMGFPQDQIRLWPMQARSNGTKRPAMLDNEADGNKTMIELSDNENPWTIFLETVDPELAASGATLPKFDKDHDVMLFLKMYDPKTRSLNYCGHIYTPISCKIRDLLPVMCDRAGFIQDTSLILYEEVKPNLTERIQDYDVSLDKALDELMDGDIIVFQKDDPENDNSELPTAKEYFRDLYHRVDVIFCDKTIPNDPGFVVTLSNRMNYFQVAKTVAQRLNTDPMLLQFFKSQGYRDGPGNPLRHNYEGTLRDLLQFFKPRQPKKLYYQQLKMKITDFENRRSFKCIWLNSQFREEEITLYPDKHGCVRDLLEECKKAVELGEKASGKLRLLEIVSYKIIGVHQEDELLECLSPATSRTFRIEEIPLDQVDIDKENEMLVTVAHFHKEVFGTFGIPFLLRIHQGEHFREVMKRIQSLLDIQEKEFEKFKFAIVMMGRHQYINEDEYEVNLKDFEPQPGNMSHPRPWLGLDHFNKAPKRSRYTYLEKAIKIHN

Cc1ccc(CC(NC(=O)CCl)c2ccccn2)cc1.Cl (stereo not drawn)
inactive: [1] -0.109 | [2] 0.168 | [3] 0.0361 | [4] 0.0528 | [5] -0.125 | [6] 0.195 | [7] -0.0773 | [8] 0.0199
